In the library only some 7.4% were active in any assay of this set; here they are far more common.
FLuc modulator: firefly luciferase modulation, counter-screen for miR-21 project; purified FLuc, Km substrates, luminescence inhibition; Potency, µM (series often up to 57.5 µM), without a hit: top-dose activity change, negative = inhibition, most hits filed as inhibitors; actives 6.9% (n = 360,000); AID 588342;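 also: plate controls were vehicle for no effect and reference inhibitor for full effect; nearly all actives have a fitted effect of over 55% in size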
Target sequence (P08659 whole entry, looked up): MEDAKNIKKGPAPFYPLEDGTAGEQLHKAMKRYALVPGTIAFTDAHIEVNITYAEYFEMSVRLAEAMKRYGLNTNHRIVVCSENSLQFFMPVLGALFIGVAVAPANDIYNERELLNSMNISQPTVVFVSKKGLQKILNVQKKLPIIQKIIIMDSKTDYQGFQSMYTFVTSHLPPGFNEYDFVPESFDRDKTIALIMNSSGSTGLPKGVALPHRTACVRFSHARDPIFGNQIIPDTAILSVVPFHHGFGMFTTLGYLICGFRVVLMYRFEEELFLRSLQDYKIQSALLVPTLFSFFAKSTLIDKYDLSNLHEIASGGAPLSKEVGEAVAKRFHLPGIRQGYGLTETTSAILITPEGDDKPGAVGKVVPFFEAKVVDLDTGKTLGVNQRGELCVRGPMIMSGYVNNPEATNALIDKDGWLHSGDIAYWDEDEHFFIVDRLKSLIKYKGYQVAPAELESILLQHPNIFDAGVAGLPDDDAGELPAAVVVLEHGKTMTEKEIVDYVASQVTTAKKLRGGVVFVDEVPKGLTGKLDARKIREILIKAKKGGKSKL
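Purified P. pyralis luciferase (10nM final) with 10uM D-luciferin and 10uM ATP (Km levels) in 50mM Tris acetate pH 7.5, 10mM Mg acetate, 0.01% Tween-20, 0.05% BSA; qHTS 6-point titration, ~60 µM downward; luminescence read.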
SMN2 splice up: SMN2 splice variant enhancement | Potency, µM (highest dose often 46.1 µM), inactives show at the highest dose activity change, positive = activation, usual class: activators | HEK293 SMN2-luciferase splicing reporter, luminescence, 30-36 h | actives 2.8% (n = 210,000) | AID 1458; also: % of control where 0% means no effect; nearly all actives have a fitted effect of over 55% in size
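HEK293 cells carry an SMN2 […]–luciferase reporter in which exon 7 inclusion puts luciferase in frame. Cells were plated 10-12 h before compound addition, then incubated 30-36 h at 37C. ONE-Glo luminescence was read; sodium butyrate at 4.5 mM final served as control.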
ELG1 genotoxic: genotoxicity induction in ELG1-luciferase HEK293T cells. AID 504466. Potency, µM (titrated, usually from 46 µM), inactives show top-dose activity change, positive = activation, hits mostly activators. actives 1.3% (n = 330,000). HEK293T ELG1-luciferase reporter, luminescence, 16 h; also: % of control where 0% means no effect; nearly all actives have a fitted effect of over 60% in size
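Genotoxicity was scored as increased ELG1-luciferase reporter signal, measured by ONE-Glo luminescence (30 min, room temperature). Compound or vehicle exposure of the HEK293T reporter cells lasted 16 hr at 37°C.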
KinaseGlo FLuc: blocks Kinase-Glo luciferase, a counter-screen artifact; Q27757; Kinase-Glo luciferase, ATP luminescence, 8 min; Potency, µM (titrated, usually from 38.3 µM), without a hit: at the highest dose activity change, negative = inhibition, usual class: inhibitors; actives 0.28% (n = 200,000); AID 1379; also: % is scaled to controls: 0 for no effect and ±100 for the full control effect; nearly all actives have a fitted effect of over 60% in size
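Light output from Kinase-Glo luciferase with luciferin and 10 uM ATP in 50 mM imidazole pH 7.2, KCl, MgCl2, Tween 20, BSA; compound pin-delivered, 8-min ambient incubation, then luminescence read.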
NPC1 promoter act: NPC1 promoter activation. actives 2.4% (n = 320,000). AID 485313. Potency, µM (highest dose often 9.22 µM), without a hit: at the top dose activation, usual class: activators. Huh7 NPC1 promoter luciferase reporter, 24 h; also: % of control where 0% means no effect; nearly all actives have a fitted effect of over 60% in size
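Luminescence from an NPC1 promoter-driven luciferase reporter in stably transfected Huh7 cells was measured after 24 h compound treatment at 37 °C, followed by 10 min ambient incubation with luciferase detection reagent.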
Rab9 prom act: activates the Rab9 promoter. Huh7 Rab9 promoter-luciferase reporter, luminescence, 24 h. Potency, µM (titrated, usually from 9.22 µM), without a hit: at the highest dose activation, negative = inhibition, most hits filed as activators. actives 2.8% (n = 320,000). AID 485297; also: % of control where 0% means no effect; nearly all actives have a fitted effect of over 60% in size
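Huh7 cells stably carrying a Rab9 promoter-luciferase reporter, 1500 cells per well in OP-MEM I with 10% FBS, treated with compound 24 hours at 37C. Luciferase activity read by luminescence after 10 minutes with Amplite reagent.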
Active calls of the source: *; ? = inconclusive; nt = no result shown; ! = not active in a repeat; [ ] = remark or other dose. Calls follow the shape of the dose curve; as a rule, active = well fitted curve in the direction sought with a large enough effect; inconclusive = small, poorly fitted or top-dose-only effect, or another doubt; inactive = no such curve, though single readings can be large; an effect the other way counts as inactive or inconclusive. Potency is read from the fitted curve at half-maximal effect.

SMILES	FLuc modulator	SMN2 splice up	ELG1 genotoxic	KinaseGlo FLuc	NPC1 promoter act	Rab9 prom act
COc1ccccc1OCCSc1nc2ccccc2c(=O)[nH]1	?	?	?	-1%	16%	15%
CCOC(=O)CN1C(=O)CC(c2ccccc2)C1=O (stereo not drawn)	2%	nt	1%	nt	-2%	-7%
Cn1c(=O)[nH]c(=O)c2c1nc(SCc1ccccc1Cl)n2CC(N)=O	-5%	nt	3%	nt	-2%	-1%
O=C(Nc1ccccc1Br)c1ccc(OC(=S)N2CCOCC2)cc1	-6%	nt	-4%	-2%	-7%	-2%
Cc1ccc(NC(=O)c2ccc(OC(=O)C(C)Oc3ccc(Cl)cc3C)cc2)cc1 (stereo not drawn)	-27%	8.9µM*	?	-4%	4.5µM*	1.8µM*
CCCN1CCC(=O)N(CCSc2ccccc2)CC1	?	nt	?	nt	2.8µM*	3.5µM*
Cc1[nH]n(-c2ccc(Cl)cc2)c(=O)c1/C=N/c1nnc(-c2ccccc2)s1	19µM*	19%	6%	?	-2%	0%
CC(C)Oc1ccccc1C1C=C(C(=O)O)Nc2ncnn21 (stereo not drawn)	-5%	-8%	nt	nt	nt	nt
CCc1ccc(NC(=O)c2cccc(C(=O)Nc3ccc(CC)cc3)n2)cc1	5.4µM*	nt	6%	nt	9%	16%
Cc1ncsc1CCOC(=O)c1cccc([N+](=O)[O-])c1	19µM*!	5%	1%	-4%	-2%	-5%
N#CC1=C(N)N2C(=C(C#N)C13CCCCC3)SC1CCCCC12O (stereo not drawn)	3%	-28%	nt	1%	-1%	-13%
O=c1c2ccccc2nc(/C=C/c2ccc3c(c2)OCO3)n1CCCO	?	-16%	2%	-4%	14%	13%
CCOC(=O)c1c(C)[nH]c(CCC(=O)NCc2ccc(N(C)C)cc2)c1C	-12%	nt	nt	nt	nt	nt
CC1Oc2ccccc2OC1(O)c1ccc2ccccc2n1 (stereo not drawn)	-2%	-24%	-3%	2%	1%	-4%
O=C1/C(=C\c2ccccc2)CCc2c1[nH]c1ccccc21	2.7µM*	11µM*	1.5µM*	-1%	?	?
COCCn1c(C)cc(C(=O)COC(=O)c2ccc(Cl)c(S(N)(=O)=O)c2)c1C	0.76µM*	nt	0.58µM*	nt	0.5µM*	0.5µM*
Cc1ccc(C)n1-c1ccc(NC(=O)c2ccccc2)cc1	8.5µM*	11µM*	?	-2%	28%	?
CC(C)c1ccc(C(=O)NCc2ccc(Cl)cc2)cc1	?	16µM*	24%	0%	14%	?
COc1cccc(C2NC(=O)c3ccccc3O2)c1OC (stereo not drawn)	-3%	-15%	0%	-2%	-1%	8%
CCOc1cc(/C=C(/C#N)c2ccc(F)cc2)ccc1OCc1ccc(C(=O)O)o1	13µM*	10%	1%	-4%	3%	2%
CCc1c(O)nc(SCC(=O)Nc2nc3ccccc3s2)n(-c2ccccc2)c1=O	-7%	nt	0%	nt	-1%	-2%
O=C(/C=C/c1ccccc1)Nc1cc(NC(=O)/C=C/c2ccccc2)cc(C(=O)O)c1	13µM*	nt	-4%	nt	11%	16%
CCCS(=O)(=O)N1CCc2ccc(NC(=O)c3ccccc3Cl)cc2C1	17µM*	nt	-3%	nt	2%	0%
CN(C(=O)CSc1nc2ccc(NC(=O)CCc3ccccc3)cc2s1)c1ccccc1	-12%	nt	nt	nt	nt	nt
O=C(NC1CCCCC1)C1CC=CCC1C(=O)OCC(Cl)=C(Cl)Cl (stereo not drawn)	0%	-5%	-4%	-6%	1%	7%
SMILES	FLuc modulator	SMN2 splice up	ELG1 genotoxic	KinaseGlo FLuc	NPC1 promoter act	Rab9 prom act
O=C(CN1CCC(C(=O)c2cccc(Cl)c2)CC1)Nc1ccc(C(=O)O)cc1	0%	nt	2%	-6%	-1%	-4%
CCCCN(CC)C(=O)c1ccc2c(c1)NC(=O)c1ccccc1S2	-11%	-8%	nt	nt	nt	nt
O=C(CNS(=O)(=O)c1ccc(Cl)c(C(F)(F)F)c1)NC1CCCCC1	-3%	nt	-1%	nt	4%	9%
CCCCOc1ccc(C(=O)NCCc2ccccc2)cc1	6µM*	nt	?	nt	0.32µM*	1.1µM*
Cc1nnc(NC(=O)c2ccc(Br)o2)s1	?	nt	8%	nt	1%	8%
CCN(c1ccc(NC(=O)CN2C(=O)NC3(CCOc4ccccc43)C2=O)cc1)C(C)C (stereo not drawn)	17µM*	-9%	1%	22%	-3%	-2%
COc1cccc(C(=O)CC2(O)C(=O)N(Cc3ccccc3)c3ccccc32)c1 (stereo not drawn)	-9%	-26%	nt	nt	nt	nt
Cc1ccccc1-c1nc(Cc2ccccc2)no1	12µM*	?	?	-3%	?	?
c1ccc(-c2nc3ccccc3[nH]2)nc1	12µM*	3.2µM*	?	7.9µM*	4µM*	2.8µM*
COc1ccccc1C/C(N)=N/OC(=O)/C=C/c1ccccc1	?	6%	2%	0%	-1%	15%
O=C(NNC(=O)c1ccc2c(=O)n3c(nc2c1)CCC3)c1ccc(F)cc1	0%	nt	-4%	nt	-3%	-2%
CCn1c(O)c(C=NC2CCCC(C)C2C)sc1=S (stereo not drawn)	15µM*	nt	?	nt	?	?
CCc1ccccc1NC(=O)[C@@H](c1ccccc1)N1Cc2ccccc2C1=O	-13%	-6%	nt	nt	nt	nt
CCn1c(CCNC(=O)c2cccs2)nnc1SCC(=O)Nc1ccc(Cl)cc1	17µM*	-22%	12%	-1%	0%	-3%
Cn1ccnc1SCC(=O)c1cccc(Br)c1	15µM*	14%	?	-8%	18%	?

Compound activity (PubChem)
